# Reference: the supplement of paper PMC12350171
# Counter-ions that a name gives are not always drawn. Unmarked numbers belong to inactive results.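 How the source made its calls: active = normalised median growth AUC below 0.1 of DMSO control; inactive = AUC 0.1 or higher.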
# Test system: S. enterica typhimurium WT
# Assay: growth AUC normalised to DMSO control (median) (fraction of control); higher = less growth inhibition, active = hit call of the paper
# Conditions: 20 µM
# How it was run: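 After two overnight anaerobic passages, strains were inoculated at OD578 0.01 into mGAM in 96-well plates containing approved-drug library compounds at 20 μM and 1% DMSO. Growth was followed by reading OD578 hourly for 24 h within an anaerobic incubator. Area under the curve, taken by the trapezoidal rule up to the start of stationary phase, was normalised to same-plate vehicle wells, and the median of three biological replicates is listed.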
# 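Further: active when median AUC fell below 0.1.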
row,SMILES,growth AUC normalised to DMSO control
1,O=C(Cn1c(=O)sc2ccc(Cl)cc21)N1CCN(CCO)CC1 [Tiaramide Hydrochloride],1.01
2,O=P(O)(O)C(O)(Cn1ccnc1)P(=O)(O)O [Zoledronic acid hydrate],1.01
3,O=C(O)CCNC(=O)c1ccccc1 [Betamipron],0.998
4,Cc1cn(-c2cc(NC(=O)c3ccc(C)c(Nc4nccc(-c5cccnc5)n4)c3)cc(C(F)(F)F)c2)cn1 [Nilotinib],0.994
5,OC(CNCC(O)C1CCc2cc(F)ccc2O1)C1CCc2cc(F)ccc2O1 (stereo unspecified) [Nebivolol hydrochloride],0.998
6,N#C/C(=C1/SCC(c2ccccc2Cl)S1)n1ccnc1 (stereo unspecified) [Lanoconazole],1
7,Nc1ccc2cc3ccc(N)cc3nc2c1 [Proflavine hemisulfate],0.955
8,COc1ccc2cc1Oc1ccc(cc1)C[C@H]1c3c(cc4c(c3Oc3cc5c(cc3OC)CCN(C)[C@@H]5C2)OCO4)CCN1C [Cepharanthine],1.02
9,COc1cc2c(cc1OC)CC(=O)N(CCCN(C)C[C@H]1Cc3cc(OC)c(OC)cc31)CC2 [Ivabradine hydrochloride],1.01
10,CC(C)C(=O)OCC(=O)[C@@]12O[C@H](C3CCCCC3)O[C@@H]1C[C@H]1[C@@H]3CCC4=CC(=O)C=C[C@]4(C)[C@H]3[C@@H](O)C[C@@]12C [Ciclesonide],1.01
11,CCOC(=O)c1c(N)sc2c1CCN(Cc1ccccc1)C2 [Tinoridine hydrochloride],0.989
